In all, about 94,000 compounds went through this assay and about 6,200 (6.6%) were called active. Another 31% or so got no clear call; they are omitted. Only a selection was taken, and actives are over-represented in it overall. Values without a mark were called inactive. Calls follow the shape of the dose curve; as a rule, active = well fitted inhibition curve with a large enough effect; inconclusive = small, poorly fitted or top-dose-only effect; inactive = flat fitted curve, though single readings scatter.
assay: Cytotoxic Profiling in HEK 293 Cell Line of Diverse Libraries Using Quantitative High-Throughput Screening; settings: HEK 293 viability, ATP luminescence (CellTiter-Glo), 48-72 h; series mostly up to 115 µM; activity change, negative = cytotoxicity: at the top concentration; also: nearly all actives have a fitted effect of over 60% in size
Method in brief: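 CellTiter-Glo luminescence (cellular ATP) was read after 48 or 72 hr of compound exposure at 37 degree Celsius. Cells were HEK 293 plated at 250 cells/well.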
% is scaled to controls: 0 for no effect and ±100 for the full control effect; potency is read from the fitted curve at half-maximal effect.

| Structure (SMILES) | activity change, negative = cytotoxicity | Potency | outcome |
| --- | --- | --- | --- |
| Cc1ccc(C2Cn3cnc(C(=O)N4CCC(C(=O)NCc5cccc(Cl)c5)CC4)c3CO2)cc1 (centres undefined) | -16.9% | – | – |
| COc1ccccc1C(=O)NCC1COc2ncncc2C(=O)N1Cc1ccccc1 (centres undefined) | -0.379% [at 172 µM] | – | – |
| O=C(NCc1ccc(C(F)(F)F)cc1)c1ccc2nnc(-c3ccc(C(F)(F)F)cc3)n2c1 | – | 35.5 µM (active) | – |
| CN(C)CCN(C)C(=O)c1ccc2c(c1)NC(C)(COc1ccc3[nH]ccc3c1)CO2 (centres undefined) | – | 112 µM (active) | – |
| O=C(NC1C[C@H]2CC[C@@H](C1)N2S(=O)(=O)c1ccc2c(c1)OCCO2)c1ccc(F)cc1 (some centres undefined) | -20.7% | – | – |
| Cc1cccc(OCC(=O)N2CCC[C@H]2c2nc(-c3ccccc3)no2)c1 | -18.9% | – | – |
| CN1CCCCCC1C(=O)NCc1cccnc1Oc1ccccc1F (centres undefined) | -23.7% | – | – |
| COc1ccc(OCc2nc(C)c(CCO)c(=O)n2CC(=O)NCc2ccc(F)cc2)cc1 | 4.49% | – | – |
| Cc1cccc(S(=O)(=O)N2CCC(n3cnnc3C(C)C)CC2)c1 | -28.1% | – | – |
| O=C(NCc1ccccc1)c1ccc2nc(-c3ccnc(Cl)c3)oc2c1 | -0.349% [at 172 µM] | – | – |
| COc1ccc(OC)c(S(=O)(=O)N2CCC(CC(=O)NCc3ccccc3)C2)c1 (centres undefined) | -14.4% | – | – |
| COc1ccc(Nc2ccnc(N3CCC(C(=O)N4CCN(C(C)=O)CC4)CC3)n2)cc1 | 4.42% | – | – |
| CCCC(=O)N(C)CC1CCOCC1 | 9.81% | – | – |
| CCC(c1ccccn1)N(C)C(=O)c1cc(COc2ccccc2)[nH]n1 (centres undefined) | -18.1% | – | – |
| C#CCNC(=O)CC[C@H]1CNC(=O)[C@@H]2[C@@H](CCN2Cc2ccc(N(C)C)cc2)N1C | -24.8% [at 172 µM] | – | – |
| CN(c1ccccc1)c1cc(=O)c2ccnc(Nc3cccc([S+](C)(=O)[O-])c3)c2o1 | – | 100 µM (active) | – |
| O=C(CCn1ccn2nc3c(c2c1=O)CCCC3)Nc1ccc(F)cc1Cl | -2.23% | – | – |
| COc1ccc(C(=O)N[C@@H]2CCC[C@@H]2C(=O)NCc2ccc3c(c2)OCO3)cc1 | – | inactive | – |
| COC(=O)C1=CN(CC(=O)Nc2cccc(OC)c2)S(=O)(=O)N=C1C | -21.2% | – | – |
| CN1C[C@@H](NC(=O)c2ccc(C(C)(C)C)cc2)C[C@H]1c1nc(-c2ccc3ccccc3c2)no1 | – | 22.4 µM (active) | – |
| O=C(O)C[C@@H]1CCN(C(=O)c2ccc(C(F)(F)F)cc2)C[C@@H]1CCN1CCN(c2ccc(F)cc2)CC1 | 0.723% | – | – |
| COc1ccccc1-c1ccc(CN2CCCCC2C(=O)NCc2cccc(Cl)c2)cc1 (centres undefined) | – | 22.4 µM (active) | – |
| COc1ccc(CNC(=O)N2CCC3(CC2)CC(OCC2CC2)CCO3)cc1 (centres undefined) | -2.8% | – | – |
| Cn1cccc1C(=O)N[C@H]1C[C@@H](C(=O)O)N(C(=O)CSCC(=O)N2C[C@@H](NC(=O)c3cccn3C)C[C@H]2C(=O)O)C1 | -0.641% | – | – |
| O=C1Cc2c(-c3ccc(F)cc3F)n[nH]c2CN1Cc1ccccc1F | -17.9% [at 172 µM] | – | – |

| Structure (SMILES) | activity change, negative = cytotoxicity | Potency | outcome |
| --- | --- | --- | --- |
| COc1ccc(CC(=O)NC2CCN(Cc3ccc(-c4ccccc4OC)cc3)C2)cc1 (centres undefined) | – | 39.8 µM (active) | – |
| O=C(NCc1ccccc1-n1cncn1)C1CC(=O)N(Cc2ccccn2)C1 (centres undefined) | -7.73% | – | – |
| CC1CCN([C@@H]2[C@H](O)[C@H](CO)O[C@@H]2CNC(=O)Nc2ccccc2)CC1 | -8.97% [at 172 µM] | – | – |
| CCn1cc(CN2CCOc3ccc(C(=O)NCc4ccccc4F)cc3C2)cn1 | -22% | – | – |
| Cc1oc2c(c1C(=O)NC1CCN(C)CC1)CN(C)CC2 | 1.61% | – | – |
| COc1ccc(C2Cn3nnc(-c4noc(-c5ccc(OC)cc5C)n4)c3CO2)cc1 (centres undefined) | – | – | inactive |
| O=c1[nH]c(C2CCN(Cc3ccc(F)cc3)CC2)nn1Cc1ccccc1 | -21.8% | – | – |
| CN1C[C@@H](NC(=O)c2cnccn2)C[C@H]1c1nc(-c2ccc3c(c2)OCO3)no1 | -7.22% [at 172 µM] | – | – |
| CC(C(=O)NC1CCCCC1)[C@@H]1CC[C@@]2(C)CC[C@H](N[S+](C)(=O)[O-])[C@@H](C)[C@@H]2[C@H]1O (some centres undefined) | -20.7% [at 172 µM] | – | – |
| CCOC(=O)N1CCC(N2CCN(Cc3ccccc3F)C(CCO)C2)CC1 (centres undefined) | -1.09% | – | – |
| COc1ccc(C(=O)Nc2cc(-c3ccccn3)nn2-c2ccccc2)cc1 | -27.8% | – | – |
| COc1ccc(-c2cc(N3CCN(C(=O)c4ccncc4)CC3)n[nH]2)cc1 | -19.5% | – | – |
| O=C(CC1CCN(C(=O)c2ccccc2)C1)NC1CC1 (centres undefined) | -7.16% | – | – |
| O=C(NCC1CCOCC1)c1ccc2[nH]ccc2c1 | -0.244% | – | – |
| c1cncc(CN2CC(Oc3ccc4c(c3)OCO4)C2)c1 | – | – | inactive [at 172 µM] |
| O=C(CN1C(=O)NC2(CCOCC2)C1=O)Nc1cccc(Br)c1 | -9.49% | – | – |
| Cc1cnc(C(=O)NC2CC(c3nnc(CO)n3C3CC3)C2)[nH]1 (centres undefined) | 4.88% | – | – |
| COc1cccc(-c2cc(C(=O)Nc3cccc(Cl)c3)c3cnn(C)c3n2)c1 | – | 39.8 µM (active) | – |
| COCCN1C(=O)c2cccn2CC1CNC(=O)c1ccccc1F (centres undefined) | 4.36% | – | – |
| COc1ccc(NC(=O)[C@@H]2C[C@@H](O)CN2C2CCN(C(=O)c3cccc(OC)c3)CC2)cc1 | -22.3% | – | – |
| O=C(NC1CCCN(c2ccc3nnc(C4CC4)n3n2)C1)c1ccc(Cl)nc1 (centres undefined) | -24.6% | – | – |
| CSc1ccc(CNC(=O)c2cc3c(N4CCSCC4)nc(C)cn3n2)cc1 | -26% | – | – |
| O=C(c1c(OCC2CC2)cc(=O)n2c1CCOCC2)N1CCCCCC1 | -9.09% | – | – |
| CCOc1cc(=O)n2c(c1C(=O)NCc1cccc(Cl)c1)CCCC2 | -25.7% | – | – |
| COc1ccc(F)cc1-c1ccc(CN2CCC(N[S+](=O)([O-])c3ccccc3)C2)cc1 (centres undefined) | – | 44.7 µM (active) | – |

| Structure (SMILES) | activity change, negative = cytotoxicity | Potency | outcome |
| --- | --- | --- | --- |
| CC(=O)N1Cc2ccccc2CC2(CCCN(Cc3ccncc3)C2)C1 (centres undefined) | -1.66% | – | – |
| CN1C(=O)[C@H]2CN(Cc3ccccc3Cl)C[C@H]2C1=O | – | – | inactive |
| N#Cc1ccc(C(=O)N2C[C@@H]3C[C@H](C2)c2ccc(-c4ccc(OC(F)(F)F)cc4)c(=O)n2C3)cc1 | -16.7% | – | – |
| C#CCNC(=O)C[C@@H]1O[C@H](CNC(C)=O)[C@@H](O)[C@H]1O | – | – | inactive [at 230 µM] |
| COCc1nnc2n1CCC(NC(=O)NCCc1ccccc1)CC2 (centres undefined) | – | – | inactive |
| CCOc1ccccc1NC(=O)CN1C(=O)C(c2ccccc2)=NC12CCCC2 | – | 79.4 µM (active) | – |
| COc1ccc(-c2nnc3n2CCN(C(=O)c2cccc(OC)c2)C3)cc1 | -1.3% | – | – |
| Cn1cnc(S(=O)(=O)N[C@@H]2CCOC[C@H]2Oc2ccc(C(N)=O)cc2)c1 | 3.24% | – | – |
| O=C(c1ccccc1Cl)N1CCN(C(=O)c2nc3cccnc3n(Cc3ccccc3)c2=O)CC1 | -4.8% | – | – |
| CNC(=O)c1cc(C)nc2onc(C3CCCN(C(=O)c4ccccn4)C3)c12 (centres undefined) | -3.14% | – | – |
| OC1(CN2CCC(CCn3cccn3)CC2)CNCCOC1 (centres undefined) | -5.79% | – | – |
| N#Cc1ccc(CN2CCC[C@H]2c2nc(-c3ccc(F)cn3)no2)cc1 | -15.4% [at 172 µM] | – | – |
| O=C(Nc1ccc(F)cc1)C1CCCN(Cc2cccc(-c3ccc(F)cc3F)c2)C1 (centres undefined) | – | 35.5 µM (active) | – |
| O=C(c1ccc(CO)o1)N1CCC2(CC1)[C@H](O)C[C@@H]2OCCO | – | – | inactive |
| Cc1cccc(-c2cccc(NC(=O)C3CCCN(C(=O)CC(F)(F)F)C3)c2)c1 (centres undefined) | – | 31.6 µM (active) | – |
| Cc1ccc(C(=O)N2CCC(CCC(=O)N3CCc4ccccc4C3)CC2)cc1 | – | 44.7 µM (active) | – |
| O=C(C1CCCO1)N1CCC2(CC1)NCCc1c2[nH]c2ccccc12 (centres undefined) | -4.46% | – | – |
| COCc1nc2nccc(-c3ccccc3)n2n1 | 0.903% | – | – |
| CC(=O)N1CCN(c2cc(-c3noc([C@@H]4CCCN4Cc4ccccc4)n3)ccn2)CC1 | – | 70.8 µM (active) | – |
| Cc1cnc(-c2cccnc2)n1C1CCN(S(=O)(=O)c2cccc(F)c2)CC1 | -7.54% | – | – |
| Cc1cc(C)n(CC(=O)N2CCC3(CC2)NCCc2c3[nH]c3ccccc23)n1 | -4.91% | – | – |
| Cc1ccc(C(=O)N2CCC(c3nn(-c4ccccc4)c(=O)[nH]3)CC2)cc1 | -28.8% | – | – |
| COc1ccc(CN2CCC3(CC(C(C)C)=NO3)C2)cc1 (centres undefined) | 3.43% [at 172 µM] | – | – |
| NCC(=O)N1CCCC2(Cc3ccccc3CN2C(=O)c2cccc(Cl)c2)C1 (centres undefined) | – | 70.8 µM (active) | – |
| O=C(C1CCOC1)N1CCC(N(Cc2ccccc2)C2CCOCC2)CC1 (centres undefined) | – | 89.1 µM (active) | – |

| Structure (SMILES) | activity change, negative = cytotoxicity | Potency | outcome |
| --- | --- | --- | --- |
| c1cc2c(cc1-c1n[nH]c(C3CCOCC3)n1)OCO2 | 4.32% | – | – |
| Cc1ccccc1CN1CCC2(C1)C(=O)N(C)C(=O)N2C (centres undefined) | -6.62% | – | – |
| N#Cc1ccc(CN2C[C@@H]3C[C@H]2C(=O)Nc2ccccc2O3)cc1 | -16.4% [at 172 µM] | – | – |
| Cc1ccccc1CN1CCC(N2CCCC(C(=O)NC3CC3)C2)CC1 (centres undefined) | -0.659% | – | – |
| CC(=O)N1Cc2ccccc2CC2(CCN(Cc3cccnc3)CC2)C1 | -5.64% | – | – |
| COc1c(F)cccc1CN1CCOc2cc([S+](=O)([O-])N(C)C)ccc2C1 | – | 79.4 µM (active) | – |
| C#CCNC(=O)C1CCc2nnc(-c3ccccc3OC)n21 (centres undefined) | -6.52% | – | – |
| CC1(c2ccccc2)N(Cc2ccccc2)C(=O)OC12CCN(c1ccncc1)CC2 (centres undefined) | – | 89.1 µM (active) | – |
| CC1CCN(C(=O)CCNc2c(-c3ccc(F)cc3)nc3cnccn23)CC1 | -22.5% | – | – |
| O=C(c1cn2cc(-c3cccnc3)sc2n1)N1CCCCC1 | – | – | inactive |
| O=C1NCCC[C@@H]1NC(=O)[C@H]1CN(C(=O)CS(=O)(=O)c2ccccc2)CCN1C(=O)C1CCCCC1 | -0.313% | – | – |
| CN(Cc1ccccc1)Cc1cc(CC2(NCc3ccc(CO)o3)COC2)no1 | -11.7% [at 172 µM] | – | – |
| O=C1CCN(C(=O)[C@@H](Cc2ccccc2)NS(=O)(=O)c2cccc3cccnc23)CCOCCN1 | 1.59% | – | – |
| Cc1nccnc1N1CCC(c2nnc(CN3CCCC3)n2C)CC1 | -7.58% | – | – |
| O=C(c1cccc(F)c1)N1CCCC(c2nccn2Cc2cscn2)C1 (centres undefined) | -9.43% | – | – |
| O=C(C1CCN(Cc2ccccc2-c2ccccc2F)CC1)N1CCC(c2ccccc2)CC1 | – | 25.1 µM (active) | – |
| CC1(C)[C@H](Cc2cc(CC3CCCCC3)on2)C[C@@H]1NC(=O)C1CCC1 | – | 35.5 µM (active) | – |
| CC(C)Oc1cccc(-c2n[nH]c3c2CC(=O)N(Cc2ccccc2)C3)c1 | -22.1% [at 172 µM] | – | – |
| O=C1CCN(Cc2ccncc2)CCCC(C(=O)Nc2cccc(F)c2)CCN1 (centres undefined) | – | – | inactive |
| CCC(=O)N1CCC2(CC1)CC(N1CCN(CC(C)C)CC1)CCO2 (centres undefined) | -2.2% | – | – |
| CC(C)N1CCC(OCCCNC(=O)C2Cn3cccc3C(=O)N2)CC1 (centres undefined) | 2.23% | – | – |
| O=C(Cn1nc2c(cc1=O)CCCC2)Nc1nc(-c2ccc3c(c2)OCCCO3)cs1 | 1.44% | – | – |
| O=C(NCc1cccs1)c1nc(-c2cc(Cl)cc(Cl)c2)c2ccccn12 | – | – | inactive |
| CCCC(NC(C)=O)C(=O)Nc1cccc(NC(=O)Cc2ccccc2)c1 (centres undefined) | -5.42% | – | – |
